Assay results from PubChem BioAssay AID1619 (SRMLSC, 2009).
In all, about 220,000 compounds went through this assay and about 830 (0.38%) were called active.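 Rule for the calls: active = compound inhibiting the enzyme by more than half at any dose during confirmatory dose-response retesting; inconclusive = strong single-dose inhibitors picked by rank but not retested; inactive = the rest.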 The list is a sample of the results. Measured potencies and affinities stand elsewhere.

Target: Leucine aminopeptidase (Plasmodium falciparum (isolate 3D7)) (UniProt Q8IL11)
Assay: P. falciparum M17LAP inhibitors, primary screen, biochemical, fluorogenic H-Leu-NHMec substrate, 1536-well (AID 1619);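 note: plate controls were full reaction with DMSO carrier for no effect and no enzyme background for full effect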
Settings: recombinant M17LAP, H-Leu-NHMec fluorogenic kinetic assay; at 30 µM; stronger effect = higher value

Leucine aminopeptidase (Plasmodium falciparum (isolate 3D7)), sequence (Q8IL11 whole entry, looked up): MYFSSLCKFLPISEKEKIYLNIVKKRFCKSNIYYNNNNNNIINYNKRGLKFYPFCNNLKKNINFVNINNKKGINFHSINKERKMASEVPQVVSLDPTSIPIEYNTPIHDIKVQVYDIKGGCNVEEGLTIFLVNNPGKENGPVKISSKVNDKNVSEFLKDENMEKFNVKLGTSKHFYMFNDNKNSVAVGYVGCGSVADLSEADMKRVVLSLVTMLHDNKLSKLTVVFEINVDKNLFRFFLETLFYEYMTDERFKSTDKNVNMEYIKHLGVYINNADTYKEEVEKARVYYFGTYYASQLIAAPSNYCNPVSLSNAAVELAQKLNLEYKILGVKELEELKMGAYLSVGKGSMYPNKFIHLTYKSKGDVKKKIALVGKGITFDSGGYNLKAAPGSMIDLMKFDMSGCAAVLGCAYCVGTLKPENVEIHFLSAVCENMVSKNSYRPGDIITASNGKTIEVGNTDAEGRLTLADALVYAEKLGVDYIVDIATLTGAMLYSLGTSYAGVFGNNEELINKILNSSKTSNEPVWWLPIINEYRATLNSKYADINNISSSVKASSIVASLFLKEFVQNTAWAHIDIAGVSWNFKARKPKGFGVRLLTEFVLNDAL

inhibition, inactive:
Cc1cccn2cc(CCNS(=O)(=O)c3cccc([N+](=O)[O-])c3)nc12 -1.3%
COCCn1c(N)c(N(Cc2ccccc2)C(=O)c2ccc(C#N)cc2)c(=O)[nH]c1=O 1.64%
Cc1nn(C)c(Cl)c1C(=O)NC(C(=O)O)c1ccccc1 (stereo not given) -0.49%
O=C(O)CSc1nc2ccccc2n1-c1ccccc1 6.57%
C/C=C/Cn1c(Br)nc2c1c(=O)[nH]c(=O)n2C 6.95%
O=C1c2ccccc2-c2cccc(C(=O)N3CCN(C(=O)c4ccccc4)CC3)c21 2.37%
CC1=C(C(=O)N2CCOCC2)C(c2ccc(Br)cc2)NC(=S)N1c1ccccc1 (stereo not given) 1.22%
Nc1nonc1C(=Nc1ccc(Br)cc1)NO -2.77%
COc1ccc(NC(=S)N(Cc2ccc(C)cc2)Cc2ccccn2)cc1 4.2%
COc1ccc(-c2cc(C(F)(F)F)n3nc(C(=O)O)nc3n2)cc1 42.7%
NC(=O)CSc1nccn1Cc1ccc(Cl)cc1 -2.93%
O=C(COC(=O)c1cccs1)Nc1ccccc1 4.15%
CCN(c1ccc(NC(=O)COC(=O)c2cccs2)cc1)C(C)C 38.8%
CNC(=S)N1N=C(c2ccc(C)cc2)CC1c1ccc(Cl)cc1 (stereo not given) 5.37%
CCOc1[nH]n(-c2ccccc2)c(=O)c1C=Nc1ccc(F)cc1F 2.5%
CCOC(=O)N1CCN(C(=O)/C(=C/c2cccs2)NC(=O)c2cccs2)CC1 16.7%
O=c1c2c3c(sc2[nH]c(=S)n1Cc1ccco1)CCC3 -4.17%
CCn1c(=S)[nH]c2sc3c(c2c1=O)CCCCC3 3.46%
O=C(COC(=O)c1ccccc1OCc1ccc(Cl)cc1)NC1CC1 -0.6%
O=C(O)c1sccc1OCc1ccccc1 -1.01%
Cc1ccc(COc2ccsc2C(=O)O)cc1 -3.31%
COc1ccc(C(=O)CSc2n[nH]c(-c3ccncc3)n2)cc1[N+](=O)[O-] -7.99%
Cc1c(Br)c(=O)oc2c(Br)c(O)c(O)cc12 45.5%
O=c1cc2c(=O)oc3cc(O)c(O)oc3c2c(O)c1O 33%
Cc1ccc(C)c(NC(=O)CSc2nnc(-c3ccco3)o2)c1 1.4%
Cc1cccc(Nc2nnc(SC/C(O)=C(\C#N)c3nc4ccccc4[nH]3)s2)c1 19.5%
Cc1cccc(Nc2nnc(SC/C(O)=C(\C#N)c3nc4ccccc4[nH]3)s2)c1C -9.64%
COc1ccc(S(=O)(=O)N2CCOC2CNC(=O)C(=O)NCc2cccnc2)cc1C (stereo not given) 10.8%
CCn1c(=S)[nH]c2c(c1=O)C(C)(C)Cc1ccccc1-2 -1.93%
CN(C)Cc1nc2c(c(=O)[nH]1)C(C)(C)Cc1ccccc1-2 -7.27%
Cc1ccc(S(=O)(=O)c2nc(C)c3c(n2)CCC3)cc1 -1.17%
CCOC(=O)c1cnc(SCC(=O)Nc2cc(C(F)(F)F)ccc2N2CCOCC2)nc1N -15.2%
CC(=O)/C(C#N)=C1\NC(=O)C(Cc2ccccc2C)S1 (stereo not given) 23.4%
CC(=O)/C(C#N)=C1\NC(=O)C(Cc2cc(Cl)ccc2Cl)S1 (stereo not given) 45.6%
COCCCn1c(SCc2cc(=O)[nH]c3ccccc23)nnc1-c1ccco1 -2.38%
COCCSc1nnc(NC(=O)C2CC(=O)N(c3ccc(C)cc3)C2)s1 (stereo not given) 1.69%
CC(=O)Nc1ccc(S(=O)(=O)Oc2cccc(N3C(=O)C4CC=CCC4C3=O)c2)cc1 (stereo not given) 15.9%
O=C1C2CC=CCC2C(=O)N1c1cccc(OS(=O)(=O)c2ccc3ccccc3c2)c1 (stereo not given) 6.42%
CCOc1ccc(NC(=S)NNC(=S)Nc2cccc(C(F)(F)F)c2)cc1 -5.94%
O=C(NCc1ccco1)c1cc(-c2ccccn2)nc2ccccc12 6.45%
COc1ccc(NC(=S)NNc2ccc([N+](=O)[O-])cc2S(=O)(=O)Nc2ccc(C)cc2C)cc1 4.17%
COc1ccc(NC(=O)c2ccccc2NS(=O)(=O)c2ccc(C)cc2)c([N+](=O)[O-])c1 2.55%
O=C(O)c1ccccc1Nc1ccc(OC(F)F)cc1 18.9%
Cc1ccc(S(=O)(=O)Nc2ccccc2C(=O)OC(C)C(=O)Nc2ccc3ccccc3c2)cc1[N+](=O)[O-] (stereo not given) -9.25%
Cc1ccc(NC(=O)C(C)[n+]2ccccc2)cc1[N+](=O)[O-] (stereo not given) -17.4%
CCOC(=O)c1nn(-c2ccc(Br)cc2)cc1C(=O)c1cccc2ccccc12 2.03%
O=c1c(Cl)c(NCc2ccccc2)cnn1C12CC3CC(CC(C3)C1)C2 -15.7%
O=c1c(Cl)c(NCc2ccc(F)cc2)cnn1C12CC3CC(CC(C3)C1)C2 18.3%
O=c1c(Cl)c(NCc2ccc(F)cc2Cl)cnn1C12CC3CC(CC(C3)C1)C2 -15.2%
O=C(O)CC12CC3CC(C1)CC(n1ncc(NCc4ccccc4)c(Cl)c1=O)(C3)C2 8.41%
O=C(O)Cc1ccc(Nc2cnn(C34CC5CC(CC(CC(=O)O)(C5)C3)C4)c(=O)c2Cl)cc1 23.1%
O=C(O)CC12CC3CC(C1)CC(n1ncc(NCc4ccco4)c(Cl)c1=O)(C3)C2 7.19%
O=C(O)C12CC3CC(C1)CC(n1ncc(NCc4ccco4)c(Cl)c1=O)(C3)C2 1.68%
O=C(O)CC12CC3CC(C1)CC(n1ncc(NCc4ccccc4Cl)c(Cl)c1=O)(C3)C2 23.6%
COc1ccccc1N1CCN(C(=O)COc2ccc(Cl)cc2Br)CC1 1.89%
CCOC(=O)C1CCN(C(=O)Nc2ccc(OC(F)(F)F)cc2)CC1 7.03%
O=C(c1cc2cccc([N+](=O)[O-])c2oc1=O)N1CCOCC1 14.7%
CCOC(=O)c1c(C)[nH]c(C)c1C(=O)COC(=O)/C=C/c1cccc(C(F)(F)F)c1 -1.01%
Cc1cc(C)c(OC2(c3ccccc3)OC(=O)c3ccccc32)c(C)c1 (stereo not given) -10.6%
Cc1ccccc1/C=N/N=C1/NC(=O)CCS1 23.8%
CN1CCC(=NNC(=O)C(=O)Nc2ccc(F)cc2)CC1 13.2%
COc1cccc(CNC(=O)CCNS(=O)(=O)c2cccc3nsnc23)c1 -1.94%
Cn1cccc1Cc1nnc(SCC(=O)N2CCc3ccccc32)n1CCc1ccccc1 36.6%
O=C(N/N=C/c1cccc([N+](=O)[O-])c1)c1cc(-c2ccc3c4c(cccc24)CC3)n[nH]1 -2.54%
O=C(N/N=C/c1ccccc1C(=O)O)c1cc(-c2ccc3c4c(cccc24)CC3)n[nH]1 91.8%
CC(C)=CC(=O)Nc1ccc(OCc2ccccc2)cc1 2.98%
O=C(NCC1CCCO1)/C(=C\c1cccc([N+](=O)[O-])c1)NC(=O)c1ccccc1 (stereo not given) -4.67%
O=C(O)Cn1c(=O)cnc2ccccc21 -13.7%
CC(C)C1N=C2c3ccccc3N=C(SCC(=O)NCCc3ccc(S(N)(=O)=O)cc3)N2C1=O (stereo not given) -29.1%
CC(C)C1N=C2c3ccccc3N=C(SCC#N)N2C1=O (stereo not given) -5.52%
CNC(=O)c1c2c(nc3ccc(Br)cc13)CCCC2 -4.18%
O=C(CSc1nc2ccccc2c(=O)n1-c1ccc(F)cc1)Nc1ccc2c(c1)CCC2 13.5%
COc1ccc(-n2c(SCC(=O)Nc3cccc4ccccc34)nc(O)cc2=O)cc1 -2.11%
Cc1nnc(SCC(=O)Nc2ccc3c4c(cccc24)CC3)n1C 0.6%
Cc1cccc(OCC(=O)Nc2ccc3c4c(cccc24)CC3)c1C 6.88%
Cc1ccc(-n2c(SCC(=O)Nc3ccc4c5c(cccc35)CC4)nc(O)cc2=O)cc1 26.7%
Cc1ccc(-n2c(SCC(=O)Nc3ccc4c5c(cccc35)CC4)nc(O)c(C)c2=O)cc1 39%
Cc1ccccc1Cn1nc(C)c(NC(=O)C2c3ccccc3Oc3ccccc32)c1C -14%
CCN(CC)C(=O)c1ccc(-c2nnc(OC)c3ccccc23)cc1 -4.54%
COC(=O)c1c(-c2cccs2)csc1NC(=O)c1cccnc1 15.9%
CCCn1c(SCC(=O)N2c3ccccc3Sc3ccccc32)nc2ccccc21 -2.24%
CC1CCCCN1Cc1c(C#N)c2ccccc2n1C (stereo not given) -2.84%
Cc1c(Cl)c(C(F)F)nn1CC(=O)NC1C(=O)N2C(C(=O)O)=C(CSc3nnnn3C)CSC12 (stereo not given) 11.3%
Cc1nnc(SCC2=C(C(=O)O)N3C(=O)C(NC(=O)Cn4nc(C(F)F)cc4C)C3SC2)s1 (stereo not given) 47.7%
O=C(Nc1ccc(Oc2cccc3ccccc23)cc1)c1ccco1 -4.51%
CCN1C(=O)CC(N2CCN(c3ccc(C(=O)c4ccncc4)cc3)CC2)C1=O (stereo not given) 31.2%
CC(=O)NC(C(=O)OCC(=O)N(c1ccccc1)c1ccccc1)C(C)C (stereo not given) 0.51%
Cc1cc(N2CCCC2)ccc1/C=C1\NC(=S)N(C)C1=O -1.37%
Cc1cc(N2CCCC2)ccc1/C=C1/C(=O)N(C)C(=S)N1C 1.26%
COc1cc2c(cc1OC)C(C(=O)N1CCCCC1)C(c1ccccc1F)N(C)C2=O (stereo not given) 2.89%
